Our source for the binding signal values is article PMC7819943, “Rice protein-binding microarrays: a tool to detect cis-acting elements near promoter regions in rice”.

The full ranking holds about 39,000 sequences; the median of “fluorescence intensity (a.u.)” is about 4,300, and the highest 2% start at about 39,000. Many of the other results were omitted from the sample, so the highest values are more common in it than they were.

The assay addresses T1, OsSMF1 (Oryza sativa, UniProt Q6ZLB0 1-436).
T1 sequence: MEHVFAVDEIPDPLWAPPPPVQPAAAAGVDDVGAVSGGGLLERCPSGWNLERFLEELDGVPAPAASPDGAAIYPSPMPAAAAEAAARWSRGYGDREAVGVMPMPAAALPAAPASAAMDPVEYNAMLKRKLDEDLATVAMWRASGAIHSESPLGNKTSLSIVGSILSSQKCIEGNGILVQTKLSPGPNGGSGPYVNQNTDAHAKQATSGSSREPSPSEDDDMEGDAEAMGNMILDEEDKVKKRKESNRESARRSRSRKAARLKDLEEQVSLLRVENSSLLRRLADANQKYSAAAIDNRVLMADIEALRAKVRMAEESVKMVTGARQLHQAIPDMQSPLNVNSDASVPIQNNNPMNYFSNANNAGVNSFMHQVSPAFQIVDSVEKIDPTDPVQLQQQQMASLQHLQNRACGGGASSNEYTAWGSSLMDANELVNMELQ
Briefly: protein-binding microarray (RPBM); PBS, 2% BSA, 51.3 ng/ul salmon testes DNA, 50 uM zinc acetate, 200 nM TF, 25 C, 1 h; high values mean tight binding. The settings on record: protein: recombinant; tags: N-terminal polyhistidine and DsRed monomer fusion (pET32a); chain copies: 2; label: CyDye5-dUTP incorporated in the synthesized complementary strand; 3' TTTTT single-stranded linker to array surface; dsDNA, one strand shown. In outline: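 Binding signal is defined as the fluorescence intensity of each feature in arbitrary units, read on an Axon 4000B scanner. Transcription factors with N-terminal polyhistidine and DsRed fusions came from E. coli BL21-CodonPlus and were purified on Ni–NTA. They were incubated at 200 nM for 1 h at 25 °C on a custom Agilent array that had been made double-stranded with Cy5-dUTP, with 50 µM zinc acetate present, and the array was washed.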
For “AATCATTTTATTTGACTAATACACGTCAGGATTGAATGAGCGGAGTCACCTAGTGCAG”, the binding signal is 4880 fluorescence intensity (a.u.).
To “GTTTGGGGTTTCTTTCCTGCCTCGTGAGCTGACGCCGGTGCGGAGTCACCTAGTGCAG” belongs 4080 fluorescence intensity (a.u.).
To “GCCTTCCGTTCCGCTCCTCTACCGCCGCGTCAAGATTCCCCGGAGTCACCTAGTGCAG” belongs 4950 fluorescence intensity (a.u.); to “TTTTGGTCATTTTACCATATGACTTTGTTTTGGTAATTTGCGGAGTCACCTAGTGCAG”, 3210 fluorescence intensity (a.u.).
With “CCCATAACTGAATTGTTAATTTTGTCACGCGAGCAACGCACGGAGTCACCTAGTGCAG” the figure was 19300 fluorescence intensity (a.u.).
“ACCCAACGGTGATGATGTCAGCTGACGTGGCGCCCCGGAGCGGAGTCACCTAGTGCAG”: the binding signal was 40500 fluorescence intensity (a.u.).
With “CAGTTAACCACCTAACTGATCAAACTCATTCATGTCACTCCGGAGTCACCTAGTGCAG” the figure was 5110 fluorescence intensity (a.u.).
To “GTGCCATCTAAGCGTCACGTCAAACACCACATACCAGGTCCGGAGTCACCTAGTGCAG” belongs 3140 fluorescence intensity (a.u.); to “TTAACAGTTGGTTACTAGTCCTAATTAATTCAGTAGCAATCGGAGTCACCTAGTGCAG”, 4700 fluorescence intensity (a.u.).
With “GTGTCTGCCTCCGCGTCCGCTTCGTCACGGCGGTGTCGGTCGGAGTCACCTAGTGCAG” the figure was 5900 fluorescence intensity (a.u.).
For the sequence “CTTCACTAAGGTCATCGTCGTGCCTTCCTCGTCCTCCTCCCGGAGTCACCTAGTGCAG”, the binding signal was 43800 fluorescence intensity (a.u.).
With “AATGAGATACTTAGACTTGTGAGGCCCGACGTGTCCAATCCGGAGTCACCTAGTGCAG” the figure was 4470 fluorescence intensity (a.u.); with “TAGAGCGCCACATGACATCTTAGAAGCGTTTGTAGGAGTACGGAGTCACCTAGTGCAG”, 30400 fluorescence intensity (a.u.).
Regarding “CATTTCCAAATTACATGTATGAATCCAACCAAAACTTTTCCGGAGTCACCTAGTGCAG”, the binding signal was 17200 fluorescence intensity (a.u.).
For the sequence “GACATGTAGGACCCACGTGAGTCAATGACACGTGGGTCAGCGGAGTCACCTAGTGCAG”, the binding signal is 23800 fluorescence intensity (a.u.).
As for “AAACATCATATCAAATCTTTGGACATAGGTATAGAATATTCGGAGTCACCTAGTGCAG”, the binding signal was 8890 fluorescence intensity (a.u.).
Turning to “TTACAGGATTATATATCATGTTTATCTATTCGTCTTACTACGGAGTCACCTAGTGCAG”, the binding signal is 39500 fluorescence intensity (a.u.).
With “GCTGTTGGTTGGTGCCACATCCCACGCTGCCATGCCATGCCGGAGTCACCTAGTGCAG” the figure was 4910 fluorescence intensity (a.u.); with “CGAACGAGAATTCATGGAATCCAAGAAAAGAGACACGTGTCGGAGTCACCTAGTGCAG”, 5610 fluorescence intensity (a.u.); with “CGGATTCTCGTCGGCTTCGGCGACCGGAAGAGGAGAGGAGCGGAGTCACCTAGTGCAG”, 3230 fluorescence intensity (a.u.).
To “GGCCAGGCCACCCCAACACGCCAGCCTCCCGGGCCGTTGACGGAGTCACCTAGTGCAG” belongs 3250 fluorescence intensity (a.u.); to “GTGCCTGCTCGATCGAGTCGTGGCGGCGGCGGAGTCAACTCGGAGTCACCTAGTGCAG”, 3370 fluorescence intensity (a.u.); to “TTCAAATGCCACCTAAACGCCACGTCAACCCCATAGACTACGGAGTCACCTAGTGCAG”, 15600 fluorescence intensity (a.u.).
Turning to “TATAAATTAATATGTAGTATATCACTTCATAAGTTTAAATCGGAGTCACCTAGTGCAG”, the binding signal is 39300 fluorescence intensity (a.u.).
Regarding “TCTATAAATATGATGTGGCTATGTACTCAGTACTCACCTGCGGAGTCACCTAGTGCAG”, the binding signal is 6690 fluorescence intensity (a.u.).
“AATAAGTGCAGTTGTGGGAATCCGTGTTGAACGTTTGACCCGGAGTCACCTAGTGCAG”: the binding signal is 14300 fluorescence intensity (a.u.).
With “GTGGAGTGCGGTGGACGGAGCGGCGGGGCGGGGCGGTCAGCGGAGTCACCTAGTGCAG” the figure was 6720 fluorescence intensity (a.u.).
For the sequence “TATGATTTTAAATTCGTCATACTCTAGTTAGCCTAGAAAACGGAGTCACCTAGTGCAG”, the binding signal was 3430 fluorescence intensity (a.u.).
On to “CTCCTCACACATTCCCACGCACACATTTCCCCATGCACATCGGAGTCACCTAGTGCAG”, for which the binding signal was 3180 fluorescence intensity (a.u.).
With “TGGGTGTAATTGTTTCCTCGATTTCGCTGGCATGTACTTTCGGAGTCACCTAGTGCAG” the figure was 3780 fluorescence intensity (a.u.); with “TTCCAACCCGCCCCGTGTGCTGACGTGGCAGCCATGTTGGCGGAGTCACCTAGTGCAG”, 19300 fluorescence intensity (a.u.).
To “TATAGAATTTTCTCTTAAAATACTTATCCGATTTATGATCCGGAGTCACCTAGTGCAG” belongs 54100 fluorescence intensity (a.u.); to “TCCCGCATGTGTTGTGTGATGTGTCTCGTCTCCGCCACCACGGAGTCACCTAGTGCAG”, 7960 fluorescence intensity (a.u.).
With “TTATGGACTGATATGGGCCGTTGGATTGGTTTCGGTTTTGCGGAGTCACCTAGTGCAG” the figure was 5480 fluorescence intensity (a.u.).
As for “CCTCCGACATCTCCAGCCAATTCCAGCTCAGCTCTCGCCGCGGAGTCACCTAGTGCAG”, the binding signal was 4150 fluorescence intensity (a.u.).
With “CCCACGGGATTGTCGGTCCCTCGTTTTGGTGATGCAGGACCGGAGTCACCTAGTGCAG” the figure was 3570 fluorescence intensity (a.u.); with “TGTTGTGCTGGTTGGTTCCAGATCTAACAGTGACAGTGCGCGGAGTCACCTAGTGCAG”, 4380 fluorescence intensity (a.u.).
As for “GGCTGCTCATTGTCGTCTCATCTGGGCTTTTCAATGGGCTCGGAGTCACCTAGTGCAG”, the binding signal was 53700 fluorescence intensity (a.u.).
With “AAAGTTTTGCATGCCGCTGTCGAAGTCGGCTTCCGCGTAGCGGAGTCACCTAGTGCAG” the figure was 32300 fluorescence intensity (a.u.).
On to “GCAAGAGATCCGAGAAGAGCAACATAACCCACAGGCCGCTCGGAGTCACCTAGTGCAG”, for which the binding signal is 3720 fluorescence intensity (a.u.).
As for “TTGTGATGTCCACGTATTCAGGATTAGACCACAGGCCCGGCGGAGTCACCTAGTGCAG”, the binding signal was 8170 fluorescence intensity (a.u.).
With “TCTTGACATCCGGAATCATCACGCTCTTCCCAATCGAGGTCGGAGTCACCTAGTGCAG” the figure was 3680 fluorescence intensity (a.u.); with “CAAGGCGGCCCAACCATCTTCGAAATGCGGCCCATGACGACGGAGTCACCTAGTGCAG”, 39100 fluorescence intensity (a.u.); with “CCCACGTGGGTCCCACGCTGACTCAGCCGCCACGTAGATCCGGAGTCACCTAGTGCAG”, 25400 fluorescence intensity (a.u.).
On to “CCGTGCTACAGCTGGCTACAAATATGTAGCCCTATGCTCTCGGAGTCACCTAGTGCAG”, for which the binding signal is 18300 fluorescence intensity (a.u.).
